The results in this text go back to PubChem BioAssay (NCATS).

Records with an inconclusive call do not appear. Where a call stands in place of a potency, no number is given. Values without a mark were called inactive. Activity calls are given as the source filed them. Calls come from the whole dose curve; as a rule, active = well fitted activation curve with a large enough effect; inconclusive = small, poorly fitted or top-dose-only effect; inactive = no such curve, though single readings can be large or run the other way.
Potency is the fitted concentration of half-maximal effect.

In the assay the target is Rap guanine nucleotide exchange factor 4 (Homo sapiens) (UniProt Q8WZA2). The experiment in a line: Confirmatory qHTS for agonist of cAMP-regulated guanine nucleotide exchange factor 4 (EPAC2) (AID 1645884).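 Note: nucleotide exchange releases bodipy-GDP from Rap1 and this lowers its fluorescence; nearly all actives have a fitted effect of over 65% in size.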 The conditions noted are these: EPAC2 GEF activity, Rap1B-BODIPY-GDP fluorescence; series mostly up to 154 µM. In general terms: In qHTS, concentration-response curves come from the screen itself.
Sequence of Rap guanine nucleotide exchange factor 4 (Homo sapiens) (Q8WZA2 whole entry, looked up): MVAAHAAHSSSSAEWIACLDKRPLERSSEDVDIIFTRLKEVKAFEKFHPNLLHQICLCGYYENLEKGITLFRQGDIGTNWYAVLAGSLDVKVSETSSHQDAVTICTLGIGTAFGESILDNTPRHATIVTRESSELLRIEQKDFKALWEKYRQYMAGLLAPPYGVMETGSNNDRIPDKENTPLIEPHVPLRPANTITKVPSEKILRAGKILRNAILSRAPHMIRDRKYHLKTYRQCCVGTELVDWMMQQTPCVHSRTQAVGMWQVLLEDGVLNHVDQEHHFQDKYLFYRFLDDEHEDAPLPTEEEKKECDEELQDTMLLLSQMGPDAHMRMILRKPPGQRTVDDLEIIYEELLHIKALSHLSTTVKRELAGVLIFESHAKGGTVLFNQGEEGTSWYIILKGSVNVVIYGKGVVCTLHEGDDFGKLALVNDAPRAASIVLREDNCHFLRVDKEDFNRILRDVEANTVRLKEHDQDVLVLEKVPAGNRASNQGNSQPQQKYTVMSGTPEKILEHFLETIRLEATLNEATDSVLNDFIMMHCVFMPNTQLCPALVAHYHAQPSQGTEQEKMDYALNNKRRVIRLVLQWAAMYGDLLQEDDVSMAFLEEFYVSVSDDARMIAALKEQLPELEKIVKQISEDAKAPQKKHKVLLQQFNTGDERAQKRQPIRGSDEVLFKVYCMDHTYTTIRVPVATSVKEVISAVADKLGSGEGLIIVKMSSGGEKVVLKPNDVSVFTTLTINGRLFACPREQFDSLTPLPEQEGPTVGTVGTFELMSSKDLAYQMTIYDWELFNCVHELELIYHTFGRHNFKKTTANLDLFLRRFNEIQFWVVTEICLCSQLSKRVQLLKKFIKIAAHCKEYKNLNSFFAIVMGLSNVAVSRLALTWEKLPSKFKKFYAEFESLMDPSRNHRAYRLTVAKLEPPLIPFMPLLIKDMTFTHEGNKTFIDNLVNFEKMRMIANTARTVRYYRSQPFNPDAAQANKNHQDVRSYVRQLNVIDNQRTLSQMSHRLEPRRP
On to `Cn1cccc1/C=C1/C(=O)NC(=S)N(Cc2ccc(F)cc2)C1=O`, for which the activation is 0.836% [at 17.1 µM, percent relative to cAMP agonist control].
Regarding `COc1ccc(N2C(=O)NC(=O)/C(=C/c3ccc([N+](=O)[O-])s3)C2=O)cc1`, the Potency result was “inactive”.
On the same count and under the same terms, next, `Oc1c(Cl)cccc1Cc1cc(Cl)cc(Cl)c1O`: “inactive”; `CCOC(=O)[C@]12Cc3cc(C)ccc3[C@H]1N(Cc1ccccc1)C(=O)c1ccccc12`: “inactive”.
Regarding `CCC(=NCCCO)c1c(O)n(-c2ccc(OC)cc2)c(=O)[nH]c1=O`, the activation is 2.6% [at 17.1 µM, percent relative to cAMP agonist control].
Consider `COc1ccc(-n2c(O)c(/C=C/C=Nc3ccccc3)c(=O)[nH]c2=O)cc1`, for which the Potency was 89.1 µM (active).
Regarding `Cc1cc(/C=C2\C(=O)NC(=O)N(c3ccc(Cl)cc3)C2=O)c(C)n1-c1sc2c(c1C#N)CCCC2`, the activation was 3.87% [at 17.1 µM, percent relative to cAMP agonist control].
With `Cc1ccc(C)c(Cn2c(C(=O)O)c(C=O)c3ccccc32)c1`, the activation was 10% [at 17.1 µM, percent relative to cAMP agonist control].
On to `Cc1ccc(CN2CCCN(Cc3ccccc3C)S2(=O)=O)cc1`, for which the Potency result is “inactive”.
For the compound `O=C1NC(=O)N(Cc2ccco2)C(=O)/C1=C/C=C/c1ccco1`, the activation is 0.0468% [at 17.1 µM, percent relative to cAMP agonist control].
For the compound `CCOC(=O)c1cc(CC)sc1/N=C/c1c(O)[nH]c(=S)[nH]c1=O`, the Potency was 100 µM (active).
`Cc1cc(/C=C2/C(=O)NC(=O)N(Cc3ccco3)C2=O)c(C)n1-c1ccccc1O`: the activation was 11.8% [at 17.1 µM, percent relative to cAMP agonist control].
Regarding `CCN1/C(=C/C=C/C2=[N+](CC)c3ccccc3C2(C)C)C(C)(C)c2ccccc21`, the Potency was 100 µM (active).
Same read-out and setting: next, `Cc1ccc(N2C(=O)NC(=O)/C(=C\C=C\c3ccco3)C2=O)cc1C`: “inactive”; `CCN(CC)c1ccc(N=Cc2c(O)n(CCC3=CCCCC3)c(=O)[nH]c2=O)cc1`: “inactive”; `CN1C(=O)/C(=C/c2cccn2-c2ccc3ccccc3c2)C(=O)NC1=S`: “inactive”.
On the same count and under the same terms, next, `O=Cc1c(C(=O)O)n(Cc2ccc(Cl)cc2)c2ccccc12`: “inactive”.
Take `COc1ccc(OCC(=O)N2CCN(CC3CC4C=CC3C4)CC2)cc1` (stereo not given): the activation was 6.59% [at 17.1 µM, percent relative to cAMP agonist control].
Turning to `CCc1nc2ccccc2c(=O)n1-c1ccccc1OC`, the Potency result was “inactive”.
`O=C(c1cc(Cl)cc(Cl)c1)N1Cc2ccccc2-n2nncc2C1`: the activation was -5.36% [at 17.1 µM, percent relative to cAMP agonist control].
In the case of `COc1ccc(-n2c(O)c(/C=C3\C=Nc4ccc(Br)cc43)c(=O)[nH]c2=O)c(OC)c1`, the Potency result is “inactive”.
As for `COc1ccc(C(=O)C2CN(C)CC2c2ccc(Cl)cc2)cc1` (stereo not given), the activation was 2.15% [at 17.1 µM, percent relative to cAMP agonist control].
Same read-out and setting: next, `CC(Cc1ccc(O)cc1)NCC(O)c1ccc(O)c(O)c1` (stereo not given): -2.87% [at 17.1 µM, percent relative to cAMP agonist control].
`Cc1c(NS(=O)(=O)c2ccccc2)ccc([N+](=O)[O-])c1Cl`: the Potency result is “inactive”.
Still for that read-out and setting: next, `COC(=O)C1=C(c2ccc3ccccc3c2)C[C@@H]2CC[C@H]1N2C(=O)NC1CC1`: “inactive”.
As to `COC(=O)C1=C(c2cc3ccccc3s2)C[C@@H]2CC[C@H]1N2C(=O)NC1CC1`, the Potency entry was “inactive”.
On the same count and under the same terms, next, `O=c1[nH]c(O)c(C=Nc2ccccc2Sc2ccccc2)c(=O)[nH]1`: “inactive”.
Consider `Cc1cc(OC(C)C(=O)N[C@H](C(=O)O)c2ccccc2)c2c3c(c(=O)oc2c1)CCC3` (stereo not given in full), for which the Potency entry is “inactive”.
`COCCCn1c(N)c(C(=O)NCCC(C)C)c2nc3ccccc3nc21`: the activation was 8.34% [at 17.1 µM, percent relative to cAMP agonist control].
Consider `O=C1NC(=O)N(Cc2ccc(F)cc2)C(=O)/C1=C\c1ccc([N+](=O)[O-])s1`, for which the Potency entry is “inactive”.
The same measure, in the same setting: next, `COc1ccc(N=Cc2c(O)n(Cc3ccccc3)c(=S)[nH]c2=O)c(OC)c1`: 100 µM (active); `Cn1cc(C=C2C(=O)NC(=O)NC2=O)c2ccccc21`: 63.1 µM (active).
For the compound `CC[C@@H]1c2ccccc2[C@@H]2CC[C@H]1N2c1ccccc1`, the activation is 4.18% [at 17.1 µM, percent relative to cAMP agonist control].
With `O=C(O)CC1OCC=C2CN3CCC45C6=CC(=O)C(=O)C([N+](=O)[O-])=C6NC4C1C2CC35` (stereo not given), the Potency result is “inactive”.
Same read-out and setting: next, `COC(=O)c1cn(Cc2ccc(F)cc2)c2ccccc12`: “inactive”; `OC1/C(=C/c2ccc(C(F)(F)F)cc2)N2CCC1CC2` (stereo not given): “inactive”; `O=C1NC(=S)N(c2ccccc2)C(=O)/C1=C/c1ccco1`: “inactive”.
Consider `COc1ccc(OC)c(N2C(=O)NC(=O)/C(=C/c3ccc([N+](=O)[O-])s3)C2=O)c1`, for which the activation is 2.06% [at 17.1 µM, percent relative to cAMP agonist control].
For the compound `COC(=O)c1cn(C(=O)c2cccc3ccccc23)c2ccccc12`, the Potency result was “inactive”.
On the same count and under the same terms, next, `CC1=C(O)C(=O)C=C2C1=CC=C1C2(C)CCC2(C)C3CC(C)(C(=O)O)CCC3(C)CCC12C` (stereo not given): “inactive”.
